Results filed as inconclusive are left out. Entries that show only a call come without a potency. Unmarked numbers belong to inactive results. Calls of active or inactive are those of the source. Calls follow the shape of the full dose curve.
Potency is read from the fitted curve at half-maximal effect.

Chain of Retinoic acid receptor RXR-alpha (Homo sapiens) (P19793 whole entry, looked up): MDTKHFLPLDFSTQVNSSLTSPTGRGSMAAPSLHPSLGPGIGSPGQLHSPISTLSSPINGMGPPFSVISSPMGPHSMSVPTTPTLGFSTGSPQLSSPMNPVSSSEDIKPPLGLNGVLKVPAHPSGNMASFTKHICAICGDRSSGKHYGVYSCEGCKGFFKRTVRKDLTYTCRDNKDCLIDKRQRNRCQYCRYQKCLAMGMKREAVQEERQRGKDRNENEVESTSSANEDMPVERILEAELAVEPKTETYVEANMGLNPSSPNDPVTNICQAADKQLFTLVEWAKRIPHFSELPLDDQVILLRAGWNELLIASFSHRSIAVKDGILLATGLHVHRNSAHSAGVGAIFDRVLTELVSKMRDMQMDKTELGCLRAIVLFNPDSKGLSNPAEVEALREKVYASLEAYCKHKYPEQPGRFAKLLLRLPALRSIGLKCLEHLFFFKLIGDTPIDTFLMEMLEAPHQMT

This assay has as its target Retinoic acid receptor RXR-alpha (Homo sapiens) (UniProt P19793). In words: qHTS assay to identify small molecule agonists of the RXR signaling pathway (AID 1159527). Also: nearly all actives have a fitted effect of over 35% in size. The following applies: HEK293T RXRa-UAS-bla, beta-lactamase ratio, 16 h; series mostly up to 76.8 µM. An excerpt:
U.S. Tox21 Program National Center for Advancing Translational Sciences [NCATS] NIH Chemical Genomics Center [NCGC] U.S. Environmental Protection Agency [EPA] National Institutes of Environmental Health Sciences [NIEHS] National Toxicology Program [NTP] U.S. Food and Drug Administration [FDA] Tox21 Assay Overview: The Retinoid X receptor (RXR), a nuclear hormone receptor expressed in liver, spleen, placenta, epidermis, central nervous system. These receptors are able to form homo and heterodimers with other nuclear receptors and due to this heterodimerizing ability, RXR functions as master regulators producing diverse physiological effects. Three subtypes of RXR exist; alpha, beta and gamma. Retinoid X receptor alpha (RXR-alpha) has potential roles in metabolic signaling pathways, skin alopecia, dermal cysts, cardiac development, insulin sensitization etc. Therefore screening environmental chemicals on RXR-alpha signaling can be used for the studies focused on such therapeutic applications. For quantification of RXR-alpha ligands signaling, GeneBLAzer RXR alpha-UAS-bla HEK 293T (Life Technologies, Carlsbad, CA) cells containing a beta-lactamase reporter-gene under control of Retinoid X receptor-alpha response element were used to screen Tox21 10K library.
Tox21 Assay Protocol Summary: RXR-alpha HEK 293T cells were dispensed at 2,000 cells/6 uL of assay medium containing 2% charcoal-stripped FBS using a Multidrop Combi (ThermoFisher Scientific, Waltham, MA) dispenser. The assay was performed in black wall/clear-bottom 1536-well plates (Greiner Bio-One North America Inc. Monroe, NC). 9-cis retinoic acid was used as a positive control in the agonist mode screen. After the assay plates were incubated at 37 C and 5% CO2 for 5 hr, 23 nL of compounds dissolved in DMSO, positive controls or DMSO only were transferred to the assay plate by a Pintool station (Kalypsys, San Diego, CA). The assay plates were incubated at 37 C and 5% CO2 for 16 hr. One uL of LiveBLAzer B/G FRET substrate (Life Technologies) was added using a Flying Reagent Dispenser (Aurora Discovery, San Diego, CA) and the plates were incubated at room temperature for 2 hr. Fluorescence intensity (405 nm excitation, 460/530 nm emission) was measured using an Envision plate reader (PerkinElmer, Shelton, CT).
(In qHTS, concentration-response curves come from the screen itself.)
On to `CC(C)(c1ccc(Oc2ccc3c(c2)C(=O)OC3=O)cc1)c1ccc(Oc2ccc3c(c2)C(=O)OC3=O)cc1`, for which the Potency was 13.7 µM (active). Still for that read-out and setting: then `CC(C)CCCCCCOC(=O)C1CCCCC1C(=O)OCCCCCCC(C)C` (stereo not given), with “inactive”; and `O=C(/C=C/c1ccccc1)NCCO`, with “inactive”.

Take `O=C(O)C(=O)Nc1cccc(-c2nn[nH]n2)c1`: the Potency result was “inactive”. Same read-out and setting: then `CCOC(=O)CCCCCCCCC(=O)OCC`, with “inactive”. On the same count and under the same terms, with `C=C(C)C(=O)OC` the entry was “inactive”. Take `COc1cc2c(Nc3ccc(Br)cc3F)ncnc2cc1OCC1CCN(C)CC1`: the Potency entry was “inactive”. The same measure, in the same setting: with `CCN(CCC#N)c1ccccc1` the entry was “inactive”. The same measure, in the same setting: with `C=COCCOCCOC=C` the entry was “inactive”; with `NS(=O)(=O)c1cc2c(cc1Cl)NC(C(Cl)Cl)NS2(=O)=O` (stereo not given), “inactive”; with `O=C1OC(=O)c2cc(Oc3ccc4c(c3)C(=O)OC4=O)ccc21`, “inactive”. For `CCC(C)(C)C1CCC(=O)CC1`, the Potency result is “inactive”. On to `O=C(Nc1cccc(C2=NCCN2)c1)Nc1cccc(C2=NCCN2)c1`, for which the activation is 1.97% [at 15.8 µM]. On to `CCCCC(CC)COC(=O)c1ccccc1` (stereo not given), for which the Potency result is “inactive”.

Turning to `CC1CCC(C(C)(C)S)C(=O)C1` (stereo not given), the Potency entry was “inactive”. The same measure, in the same setting: with `CN[C@@H]1[C@H](O)[C@H](NC)[C@H]2O[C@@]3(O)C(=O)C[C@@H](C)O[C@H]3O[C@@H]2[C@H]1O` the entry was “inactive”.

For `CCCCCCCCCCCCC1CO1` (stereo not given), the Potency result was “inactive”. On the same count and under the same terms, then `CN=C(NC#N)NCCSCc1csc(N=C(N)N)n1`, with “inactive”; and `O=S(=O)(O)CCO`, with “inactive”; and `COC(/C=C(\C)CCC=C(C)C)OC`, with “inactive”. On the same count and under the same terms, then `C[C@H](CCC(=O)O)[C@H]1CC[C@H]2[C@@H]3[C@H](O)C[C@@H]4C[C@H](O)CC[C@]4(C)[C@H]3C[C@H](O)[C@]12C`, with “inactive”; and `CCCCC(C)C(=O)O` (stereo not given), with “inactive”; and `COc1ccc(OC)c(NC(=O)CC(C)=O)c1`, with “inactive”.

`Cc1cc(O)c2c(c1)C(=O)c1cccc(O)c1C2=O`: the Potency entry was “inactive”. Same read-out and setting: with `C=CCOc1c(Br)cc(Br)cc1Br` the entry was “inactive”. For the molecule `Nc1c(NC/C=C\COc2cc(CN3CCCCC3)ccn2)c(=O)c1=O`, the activation was 10.6% [at 15.8 µM].

Regarding `CCN(Cc1cccc(S(=O)(=O)O)c1)c1ccccc1`, the Potency result was “inactive”. Still for that read-out and setting: with `CCOc1ccc(NC(=O)OC(C)C)cc1OCC` the entry was “inactive”.

Regarding `Oc1ccccc1Cc1ccccc1O`, the Potency result was “inactive”. With `CCCCCCCCCCCCOC(C)=O`, the Potency result is “inactive”. Still for that read-out and setting: with `CN(C)CCCNCCC#N` the entry was “inactive”. The same measure, in the same setting: with `OC(CCN1CCCCC1)(c1ccccc1)c1ccccc1` the entry was “inactive”. The same measure, in the same setting: with `CCCCCCCCCCC` the figure was 12.3 µM (active); with `Cc1c(C(C)C)c(=O)n(-c2ccccc2)n1C`, “inactive”.

With `NC(=O)NC(=O)Cc1ccccc1`, the Potency entry was “inactive”. On to `NC(=O)C1(N2CCCCC2)CCN(CCCC(=O)c2ccc(F)cc2)CC1`, for which the Potency result was “inactive”. As to `O=C(O)Cc1cccc(-c2cc(CCCCCCc3ccc(O[C@H]4O[C@H](CO)[C@@H](O)[C@H](O)[C@@H]4O)c(-c4cccc(CC(=O)O)c4)c3)ccc2O[C@H]2O[C@H](CO)[C@@H](O)[C@H](O)[C@@H]2O)c1`, the activation was 6.74% [at 0.29 µM]. On to `CCC(=O)OCCC(C)CCC=C(C)C` (stereo not given), for which the Potency entry was “inactive”. On the same count and under the same terms, with `O=C(CN1CCN(Cc2ccc3c(c2)OCO3)CC1)N1c2ccccc2Sc2ccccc21` the entry was “inactive”.

Regarding `CCCOCCOCCOCCO`, the Potency entry was “inactive”.

Values taken from PubChem BioAssay (Tox21).
